Among all 69,000 compounds or so, about 8,600 (12%) showed an effect of 50% or more. The list comes from a sample in which strong results are over-represented; it also holds similar structures and randomly drawn compounds.
Test system: Plasmodium berghei
Test: Screen against P. berghei liver stage (PbLuc), transformed with Luciferase, at 10uM
Assay type: functional, HepG2
Conditions: tested at 10 uM

Compared with Cc1cc(NC(=O)NCC(c2ccc(C)o2)N2CCOCC2)n(C)n1 (stereo unspecified), Cc1cc(NC(=O)NCC2COc3ccccc3C2)no1 (stereo unspecified) is lower in INHIBITION: 45.7% for the first, 40% for the second.

Compared with CC(NC(=O)NCCCn1cncn1)c1ccncc1 (stereo unspecified), Cc1nc(CNC(=O)NCC(O)c2ccccc2)cs1 (stereo unspecified) is lower in INHIBITION: 33% for the first, 11.2% for the second.

First: CN(C)[C@@H]1CCN(C(=O)CC2CC2)[C@H]1Cc1cnn(C)c1
Second: Cn1nccc1C1CCN(CC(=O)NCC2CC2)CC1
The INHIBITION of the first is lower: 4.27% for the first, 70.8% for the second.

Compared with COCC1CN(Cc2ccoc2)Cc2nn(CC3CC3)cc21 (stereo unspecified), CCOCC(=O)N1CCC(C2CCN(Cc3ccc(Cl)cc3)C2)CC1 (stereo unspecified) is higher in INHIBITION: 1.9% for the first, 26.9% for the second.

First: CC(=O)NCC(=O)N1C[C@@H]2CC[C@H](Oc3ccccc3Cl)[C@@H]2C1
Second: CC(=O)NCC(=O)N1CCC(C2CCN(Cc3ccc(Cl)cc3)C2)CC1 (stereo unspecified)
The INHIBITION of the first is higher: 30.8% for the first, 26.9% for the second.

First: CCOC(=O)NCCC(=O)NCc1ccc(Oc2cccc(F)c2)nc1
Second: CCOC(=O)NCCC(=O)NCc1ccc(Oc2ccc(F)cc2)nc1
The INHIBITION of the first is lower: 35.5% for the first, 61.5% for the second.

Going from CCOC(=O)NCCC(=O)NCc1ccnc(Oc2ccc(F)cc2)c1 to CCn1nc(C)cc1C(=O)OCCNC(=O)c1ccccc1, the INHIBITION falls from 21.5% to -1.95%.

First: CCc1noc(CN2CCN(CCO)CC2)n1
Second: Cc1cccc(OCCN2CCN(Cc3cnn(CCO)c3)CC2)c1
The INHIBITION of the first is lower: 15.8% for the first, 32.9% for the second.

Going from Cc1cnn(CC2CCCN2CC(=O)Nc2cc(C)no2)c1 (stereo unspecified) to Cc1csc(NC(=O)CN2CCC(c3ccnn3CCO)CC2)n1, the INHIBITION rises from -0.219% to 66%.

Compared with CCCC(=O)NC1CCc2c(ccc(=O)n2Cc2csc(C)n2)C1 (stereo unspecified), Cc1nc(CN2C(=O)C[C@@H]3[C@@H]2CCN3Cc2cnn(C)c2)cs1 is lower in INHIBITION: 17.6% for the first, -8.51% for the second.

Going from CC(C)N1CCOC(CC(=O)N2CCCN(Cc3ccncc3)CC2)C1 (stereo unspecified) to CC(C)N1CCOC(CC(=O)N2CCCN(Cc3cccs3)CC2)C1 (stereo unspecified), the INHIBITION falls from 58.5% to 28.5%.

Going from CC(C)N1CCOC(CC(=O)N2CCCN(c3ccc(F)cc3)CC2)C1 (stereo unspecified) to Cc1ccccc1N1CCCN(C(=O)CC2CN(C(C)C)CCO2)CC1 (stereo unspecified), the INHIBITION rises from 22.1% to 60.3%.

First: Cc1ccc(N2CCCN(C(=O)CC3CCCO3)CC2)nn1 (stereo unspecified)
Second: CC(C)N1CCOC(CC(=O)N2CC(c3ccncc3)C2)C1 (stereo unspecified)
The INHIBITION of the first is higher: 35.3% for the first, 31.2% for the second.

Going from CN(C)C(=O)C1CN(Cc2ccsc2)CCN(S(C)(=O)=O)C1 (stereo unspecified) to CN1CCN(Cc2ccc(Cl)cc2)CC1C(=O)O (stereo unspecified), the INHIBITION falls from 20.8% to 17%.

Going from O=C(c1cccnc1)N1CCOCC2(CCN(c3ncccn3)C2)C1 (stereo unspecified) to Cc1ccc(CN2CCC3(CC2)CN(C(=O)c2cnccn2)CCO3)o1, the INHIBITION rises from -62.6% to -14.2%.

Compared with Cc1cc(C)c(C(=O)NCCNc2ncnc3ccccc23)c(=O)[nH]1, CCn1nc(C)cc1C(=O)OCCNc1ncnc2ccccc12 is higher in INHIBITION: -21.6% for the first, 83.2% for the second.

First: COC(=O)CSCc1nc(-c2ccc(Cl)cc2)no1
Second: COC(=O)CSCc1noc(-c2ccc(Cl)cc2)n1
The INHIBITION of the first is higher: 48.8% for the first, 46.6% for the second.

First: COC(=O)CSCc1noc(-c2ccc(C)cc2)n1
Second: Cc1cc(OCC(=O)N2CCCC(c3nccs3)C2)no1 (stereo unspecified)
The INHIBITION of the first is higher: 91.3% for the first, -19.6% for the second.

First: Cn1cc(CCN2CCOC(CNc3cccnn3)C2)cn1 (stereo unspecified)
Second: Cn1cc(CN2C[C@@H]3COC[C@]3(C(=O)NCc3ccccn3)C2)cn1
The INHIBITION of the first is lower: -33.7% for the first, 13.7% for the second.

Compared with CCCOCC1CCN(C(=O)c2cnc(C)nc2O)C1 (stereo unspecified), Cc1cnc2c(C(=O)N3CCCC(OCc4ccccn4)C3)cnn2c1 (stereo unspecified) is higher in INHIBITION: 35.8% for the first, 37.9% for the second.

First: Nc1ccc(CC2COc3ccccc3C2)cn1 (stereo unspecified)
Second: Nc1cc(CC2COc3ccccc3C2)ccn1 (stereo unspecified)
The INHIBITION of the first is lower: 56.3% for the first, 57.9% for the second.

First: O=S(=O)(NCC1COc2ccccc2C1)N1CCCCCC1 (stereo unspecified)
Second: O=C(c1ccnc(CC2COc3ccccc3C2)c1)N1CCCC1 (stereo unspecified)
The INHIBITION of the first is lower: -9.3% for the first, 31.5% for the second.

First: CC(C)NC(=O)[C@@H]1CN(Cc2ccc3c(c2)OCO3)C[C@H]2OCC[C@H]21
Second: CN(C)C(=O)CO[C@H]1CN(Cc2ccc3c(c2)OCO3)[C@@H]2COC[C@H]12
The INHIBITION of the first is lower: 26.5% for the first, 47.4% for the second.

Going from CN(Cc1noc(C2CC2)n1)C1CCCN(c2cccnn2)C1 (stereo unspecified) to CCc1nc(C2CCCN2CC(=O)N2CCCc3ccccc32)no1 (stereo unspecified), the INHIBITION rises from 5.9% to 15.3%.

Going from CC1(C(=O)NC2CCCC2)CN(c2cnccn2)CCO1 (stereo unspecified) to O=C(CN1CCC(c2ccnn2CCO)CC1)NC1CCCC1, the INHIBITION falls from 12.3% to -11.4%.

First: CCC(CC)N(C)S(=O)(=O)c1ccc(CCNC(C)=O)s1
Second: CCC(C)N(C)S(=O)(=O)c1ccc(CCNC(C)=O)s1 (stereo unspecified)
The INHIBITION of the first is lower: -79.8% for the first, 13.7% for the second.

Going from CC(=O)NCCc1ccc(S(=O)(=O)N(C)C(C)CC(C)C)s1 (stereo unspecified) to COCCCN(Cc1cc(O)nc2ccccc12)C(=O)NC(C)C, the INHIBITION falls from 68.2% to 33%.

First: CC(C)NCc1cc2n(n1)CCN(C1CCCCC1)C2
Second: c1nc(NCc2cc3n(n2)CCN(C2CCCCC2)C3)c2nc[nH]c2n1
The INHIBITION of the first is lower: 14.9% for the first, 78.5% for the second.

Compared with CC(C)CN1CCn2nc(CNc3ncnc4[nH]cnc34)cc2C1, CN1CCN(C)C(CNc2c(C#N)cnc3ccc(Cl)cc23)C1 (stereo unspecified) is lower in INHIBITION: 33% for the first, 7.18% for the second.

Compared with CCc1nnc2ccc(N3CCN(S(=O)(=O)c4ccc(Cl)s4)CC3)nn12, Cn1nccc1C(=O)N1CCC(c2nnsc2S(C)(=O)=O)CC1 is lower in INHIBITION: 32.3% for the first, 30.95% for the second.

First: Cc1nc(C)c(CC(=O)Nc2nc(C)c(C)s2)c(=O)[nH]1
Second: CSc1sc(NC(=O)Cc2c(C)nc(C)[nH]c2=O)nc1C
The INHIBITION of the first is lower: 21.1% for the first, 71.4% for the second.

First: Cc1nc(C)c(CC(=O)Nc2nnc(C)s2)c(=O)[nH]1
Second: Cc1cc(Br)ccc1C(=O)Nc1c(C(N)=O)n[nH]c1C
The INHIBITION of the first is higher: 20.1% for the first, 3.87% for the second.

Going from O=c1[nH]c(-c2ccccn2)nc2c1CCN(S(=O)(=O)N1CCCC1)C2 to O=C(N1CCCC1)N1CCN(Cc2cccnc2)c2ncccc2C1, the INHIBITION rises from 7.92% to 31.2%.

Going from CS(=O)(=O)c1cn[nH]c1C1CCCN(C(=O)CN2CCOCC2)C1 (stereo unspecified) to CC(C)S(=O)(=O)N1CCC(c2[nH]ncc2S(C)(=O)=O)C1 (stereo unspecified), the INHIBITION rises from 20.8% to 37.6%.

First: O=C(CN1CCC(c2ccnn2CCO)CC1)NCc1cccs1
Second: O=C(CN1CCC(c2ccnn2CCO)CC1)NCc1ccco1
The INHIBITION of the first is lower: 10.8% for the first, 58.5% for the second.

First: O=C(CN1CCOC(c2ccc(Cl)c(Cl)c2)C1)NCc1ccco1 (stereo unspecified)
Second: O=C(CN1CCOC(c2ccc(Cl)s2)C1)NCc1ccco1 (stereo unspecified)
The INHIBITION of the first is lower: 21.5% for the first, 52.8% for the second.

Compared with O=C(CN1CCC(c2ccnn2CCO)CC1)NCC1CC1, O=C(CN1CCC(c2ccnn2CCO)CC1)NCC1CCCCC1 is lower in INHIBITION: 33.3% for the first, -17.6% for the second.

Compared with CC(C)C(C)(C#N)NC(=O)CN1CCC(c2ccnn2CCO)CC1 (stereo unspecified), N#CC1(NC(=O)CN2CCC(c3ccnn3CCO)CC2)CCCC1 is higher in INHIBITION: -1.14% for the first, 37.9% for the second.

First: CCC1CN(CC(=O)NCc2ccco2)CCO1 (stereo unspecified)
Second: CN(C)CCOCc1nnc2n1CCN(Cc1ccco1)CC2
The INHIBITION of the first is higher: 36.6% for the first, 16.4% for the second.

Going from COC1(CNC(=O)NCc2ccccc2)CCSC1 (stereo unspecified) to CC(=O)N1CCN(CCNC(=O)c2nc3ccccc3c(=O)[nH]2)CC1, the INHIBITION falls from 18.7% to -96.2%.

First: CN(CCC#N)C(=O)C(C)(C)Oc1ccc(C(N)=O)cc1
Second: NC(=O)c1c(NC(=O)CCC(=O)O)sc2c1CCc1ccccc1-2
The INHIBITION of the first is higher: 25.3% for the first, -13% for the second.

Going from CCNC(=O)[C@@H]1C[C@@H](NC(=O)c2ccc(C)cc2O)CN1CCCSC to Cc1nn(C)c(C)c1S(=O)(=O)NCC(C)(O)c1ccc2c(c1)OCO2 (stereo unspecified), the INHIBITION rises from 15.9% to 34.3%.

Going from Cc1nn(C)c(Cl)c1S(=O)(=O)N(C)c1ccc(Cl)cn1 to Cn1cnc(S(=O)(=O)NCC(C)(O)c2ccc3c(c2)OCO3)c1 (stereo unspecified), the INHIBITION rises from 14.4% to 52.5%.

Going from O=C1CC(c2ccncc2)C2(CCN(Cc3ccc(F)cc3)CC2)N1 (stereo unspecified) to COC1CC2(CCN(Cc3ccc4c(c3)OCO4)CC2)C1, the INHIBITION rises from 1.71% to 37.4%.

Compared with O=C1CN(C(=O)C2CCCCC2)CC(O)CN1Cc1ccc(Cl)cc1 (stereo unspecified), O=C(C1CCCC1)N1CCC(C2CCN(Cc3ccc(Cl)cc3)C2)CC1 (stereo unspecified) is higher in INHIBITION: -0.473% for the first, 67.3% for the second.

First: O=C(C1CCC1)N1CCC(C2CCN(Cc3ccc(Cl)cc3)C2)CC1 (stereo unspecified)
Second: CN(C)c1cc(C(=O)N2CCCCCC2)ccn1
The INHIBITION of the first is higher: 55.6% for the first, 5.308% for the second.

First: O=S(=O)(CCNC1CCc2ncnn2C1)c1ccccc1 (stereo unspecified)
Second: CS(=O)(=O)N1C[C@H](C(=O)Nc2cccnc2)C[C@H]2OCC[C@H]21
The INHIBITION of the first is lower: 20.6% for the first, 30.5% for the second.

Compared with Cc1nn(CC(O)CN2CCc3ccccc3C2)c(=O)c2ccccc12 (stereo unspecified), c1cncc(C2CC3(CCN(c4cnccn4)CC3)c3ccccc32)c1 (stereo unspecified) is higher in INHIBITION: 18.6% for the first, 54.1% for the second.

Going from Cc1noc(C)c1S(=O)(=O)NCC(C)(O)c1ccc2c(c1)OCO2 (stereo unspecified) to Cc1cc(C)cc(OCC(=O)N2CCC2)c1, the INHIBITION falls from 31.3% to -5.22%.

First: CNc1nccnc1C1CN(C(=O)c2cc[nH]n2)CCO1 (stereo unspecified)
Second: O=C(Nc1cnccn1)[C@H]1C[C@H]2OCC[C@H]2N(c2ncc(F)cn2)C1
The INHIBITION of the first is lower: -22.5% for the first, 60% for the second.

Going from CCOC1CC2(CCN(c3cnccn3)CC2)c2ccccc21 (stereo unspecified) to CN(C)CCOC1CC2(CCN(c3cnccn3)CC2)c2ccccc21 (stereo unspecified), the INHIBITION falls from 37.9% to 31.9%.

Compared with CS(=O)(=O)N1C[C@@H](C(=O)Nc2cnccn2)C[C@H]2OCC[C@H]21, CS(=O)(=O)N1C[C@H](C(=O)Nc2cnccn2)C[C@H]2OCC[C@H]21 is higher in INHIBITION: 39.3% for the first, 61.5% for the second.

First: O=C(Nc1cnccn1)[C@@H]1C[C@H]2OCC[C@H]2N(c2ncc(F)cn2)C1
Second: O=C(Nc1cnccn1)[C@H]1CO[C@H]2CCN(c3ncc(F)cn3)C[C@H]2C1
The INHIBITION of the first is lower: 0.923% for the first, 27.3% for the second.

Reference: ChEMBL document CHEMBL4513216, “Probing the Open Global Health Chemical Diversity Library for Multistage-Active Starting Points for Next-Generation Antimalarials” (ACS Infect Dis, 2020)
